# Experimental data as given in PubChem BioAssay AID651814 (National Center for Advancing Translational Sciences (NCATS), 2012).
# The campaign covered roughly 2,100 compounds. About 590 (28%) were called active. Roughly 42% stayed inconclusive and do not appear here. The list shows a part of the results. A number with no mark means an inactive call. The call rests on the fitted dose curve; in most records, active means well fitted inhibition curve with a large enough effect; inconclusive means small, poorly fitted or top-dose-only effect; inactive means flat fitted curve, though single readings scatter.
# Target: DNA dC->dU-editing enzyme APOBEC-3F (Homo sapiens) (UniProt Q8IUX4)
# Sequence (Q8IUX4 whole entry, looked up): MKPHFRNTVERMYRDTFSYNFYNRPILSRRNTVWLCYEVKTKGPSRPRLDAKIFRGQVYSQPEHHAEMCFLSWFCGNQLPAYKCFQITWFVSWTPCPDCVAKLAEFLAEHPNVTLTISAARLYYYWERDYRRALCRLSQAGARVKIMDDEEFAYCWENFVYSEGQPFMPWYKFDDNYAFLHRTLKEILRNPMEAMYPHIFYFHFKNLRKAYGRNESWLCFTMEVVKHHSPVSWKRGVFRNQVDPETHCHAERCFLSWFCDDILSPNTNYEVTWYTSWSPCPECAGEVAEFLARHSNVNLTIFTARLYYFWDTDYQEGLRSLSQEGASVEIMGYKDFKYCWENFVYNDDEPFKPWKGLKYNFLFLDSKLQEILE
# Test: qHTS for inhibitors of Vif-A3F interactions: Cherry picks; further: nearly all actives have a fitted effect of over 70% in size;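 on max response: % of control where 0% means no effect; active compounds raise eYFP fluorescence by blocking Vif-driven A3F loss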
# Conditions: HeLa A3F-eYFP + Vif (tagged APOBEC3F with the HIV-1 protein that degrades it), eYFP fluorescence, 24 h
# Procedure, shortened: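 Read-out: yellow fluorescence (ex 488 nm, em 500-530 nm) by laser-scanning cytometer after 24 h compound exposure, several concentrations, at 37 deg C. Cells: HeLa line stably co-expressing Vif and C-terminally eYFP-tagged A3F; MG132 served as positive control.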
# Potency means the concentration at half of the fitted maximal effect.
SMILES,max response [%],Potency
COc1ccc2c(Cl)c(C(=O)N/N=C3\CCCC(=O)C3)sc2c1,,14 µM (active)
NNC(=S)Nc1c(F)cc(F)cc1Br,1.43,
CN(C)S(=O)(=O)c1ccc2c(c1)/C(=C/c1cc3c([nH]1)CCCC3)C(=O)N2,,2.23 µM (active)
CCc1cccc2cc3c(N)c(C(=O)Nc4ccc(S(=O)(=O)N5CCCC5)cc4)sc3nc12,,2.8 µM (active)
O=[N+]([O-])c1cc(Cl)c2cccnc2c1O,3.56,
COc1ccccc1NS(=O)(=O)c1cc([N+](=O)[O-])ccc1N/N=C/c1sc(N2CCOCC2)nc1-c1ccccc1,,2.06 µM (active)
C=CCOC(=O)C1=C(C)NC(C)=C(C(=O)OCC=C)C1c1cn(-c2ccccc2)nc1-c1ccco1,0.509,
O=C1/C(=C/c2c[nH]c3ccccc23)CCC/C1=C\c1c[nH]c2ccccc12,,16.4 µM (active)
O=C(CN1c2cccc3cccc(c23)S1(=O)=O)Nc1ccc(S(=O)(=O)N2CCOCC2)cc1,-0.998,
CC(C)NC(=S)N/N=C1\CCCCc2ccccc21,2.14,
Cc1cc(-n2c(C)cc(C(=O)CCl)c2C)no1,-21.8,
CCN(CC)c1ccc(/C=C/c2ccccn2)cc1,,5.17 µM (active)
N#C/C(=C\c1ccc([N+](=O)[O-])o1)c1nc2ccccc2[nH]1,,5.17 µM (active)
Cc1ccc(S(=O)(=O)N2CCCCC2)cc1NC(=O)Cn1ncc(Cl)c(Cl)c1=O,-13.3,
COc1ccc(C(=O)Nc2ccc3c(c2)N(C)C(=O)c2ccccc2S3)cc1OC,-28.4,
Clc1ccccc1Cn1c(/C=C/c2ccco2)nc2ccccc21,-8.9,
Cc1ccc(NC(=O)C2CCN(S(=O)(=O)c3ccc(Cl)c(C(F)(F)F)c3)CC2)nc1,1.5,
CC(=O)c1ccc2cccc3c2c1N=CN3C,,15.8 µM (active)
COC(=O)c1sccc1NC(=S)Nc1cc(C)cc(C)c1,-0.135,
O=C(COc1ccccc1)NC(=S)Nc1cccc2c(O)cccc12,-15.7,

SMILES,max response [%],Potency
N#Cc1ccccc1NC(=O)CSc1nc(-c2ccccc2)cc(C(F)(F)F)c1C#N,-28.7,
CCOC(=O)/C=c1/s/c(=C\c2c(OC)ccc3ccccc23)c(=O)n1CC(=O)NCC1CCCO1 (stereo not drawn),,11.2 µM (active)
COc1ccc(/C=c2\s/c(=C/C(=O)c3ccc(C)cc3)[nH]c2=O)c(OC)c1,,18.4 µM (active)
CCN(CC)c1ccc2cc(-c3nc(-c4ccccc4)no3)c(=O)oc2c1,,3.66 µM (active)
Cc1cccc(C(=O)Nc2nnc(C3=COCCO3)o2)c1,0.472,
COc1ccc(NC(=O)CSc2nc3c(oc4ccccc43)c(=O)n2Cc2ccco2)cc1Cl,,14.6 µM (active)
O=C(/C=C/c1cccs1)NCc1ccc2c(c1)OCO2,1.53,
NC1=NC(=O)/C(=C/c2cc(Br)c(O)c(Br)c2)S1,-7.06,
O=C(CN1C(=O)CSc2ncccc21)Nc1cccc(Cl)c1,-15.2,
ClCC1NCC(c2ccccc2Cl)c2c1[nH]c1ccccc21 (stereo not drawn),-5.81,
CCCCOc1ccc2c(c1)/C(=C(\C(Cl)=C(Cl)Cl)[N+](=O)[O-])N2,-18.3,
CCN(CCCN(C)C)c1ccc(/C=C/c2ccnc3ccccc23)cc1,,18.4 µM (active)
CCn1c(/C=C/c2ccc([N+](=O)[O-])o2)nc2ccccc2c1=O,,3.26 µM (active)
CSc1ccc(/C=N/NC(=O)c2ccccc2Cl)cc1,-22.8,
CCCN(C(=O)CSc1n[nH]c(-c2ccc(OC)cc2)n1)c1c(N)n(Cc2ccccc2)c(=O)[nH]c1=O,-13.7,
CCCC1=[N+](CC(=O)c2ccc(Br)cc2)CCn2cccc21,-4.77,
Cc1ccc(S(=O)(=O)CCSc2nc(C)cc(C(F)(F)F)c2C#N)cc1,,15.8 µM (active)
COc1ccc2nc(NC(=S)NC(=O)c3ccco3)sc2c1,-0.262,
O=C(N=c1ccn(-c2nc3ccccc3nc2NS(=O)(=O)c2ccccc2)cc1)c1cccs1,-18.4,
S=C(NCc1ccco1)Nc1ccc(Cl)cn1,-0.0392,

SMILES,max response [%],Potency
O=C(Cn1cnc2c(cnn2-c2ccc(F)cc2)c1=O)NCc1ccco1,-25.6,
CCN(CC)C(=O)Cn1c(C)c(/C=C/c2cc[n+](C)cc2)c2ccccc21,,11.2 µM (active)
COc1ccc(S(=O)(=O)N2CCN(C(=O)c3ccc([N+](=O)[O-])o3)CC2)cc1,-3.97,
COc1cc2c(cc1OC)C1=CC(=O)C(=O)N1C(C)(C)C2,,14 µM (active)
Clc1ccccc1C1CC(c2ccccc2)=Nc2ccccc2N1 (stereo not drawn),-7.9,
COc1ccccc1-c1cc(C(=O)NN)[nH]n1,7.62,
C[C@@H]1O[C@@H](O[C@@H]2C(=O)c3c(O)cc(O)cc3O[C@H]2c2ccc(O)c(O)c2)[C@H](O)[C@H](O)[C@H]1O,2.1,
CC(NC1=CC(=O)c2cccnc2C1=O)C(O)c1ccccc1 (stereo not drawn),-27.2,
COc1cc(N2CCCC2)c(OC)cc1/C=C(/C#N)c1ccc(Br)cc1,,7.31 µM (active)
Cc1nc2c3cc(F)ccc3n(Cc3ccccc3F)c2s1,,14 µM (active)
CN(C)c1ccc(/C=C/c2cnnc3ccccc23)cc1,,20.6 µM (active)
CCOc1ccccc1N1CC(c2nc3ccccc3n2Cc2c(C)cc(C)cc2C)CC1=O (stereo not drawn),-7.39,
O=C(O)CSc1cc(NS(=O)(=O)c2cccc([N+](=O)[O-])c2)c2ccccc2c1O,-12.8,
CSCC[C@H](NC(=O)[C@H](Cc1ccccc1)n1c(=O)[nH]c2ccccc2c1=O)C(=O)N1CCC[C@@H]1C(=O)O,1.14,
COc1ccc(-c2cnc3c(NC=O)cc(-c4ccccc4)cn23)cc1OC,,4.98 µM (active)
O=C(O)Cc1sc(NC2CCCCC2)nc1-c1ccc(Cl)cc1,-1.51,
O=C(NC(=S)Nc1ccccc1N1CCCCC1)c1ccccc1,-2.38,
CCC(C)Sc1cccc(-c2nc3cc(C)ccn3c2NC2CCCCC2)c1 (stereo not drawn),-1.04,
